Screening data: PubChem, National Center for Advancing Translational Sciences (NCATS)
Hits are enriched below; roughly 6.5% of the tested compounds scored in any of these assays.
TGFb SMAD3 inh: TGF-b pathway inhibition; 1.2% of 410,000 active; Potency, µM (highest dose often 46.1 µM), actives largely listed as inhibitors; AID 588855; HepG2 CAGA-GFP TGF-b/SMAD3 reporter, GFP fluorescence, 18 h; TGF-beta stimulated, 500 pg/mL final; also: nearly all actives have a fitted effect of over 65% in size
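HEPG2 CAGA-GFP, 1000 cells/well; 2 h settle, 37 C; cpd via pin tool; TGF-b 500 pg/mL final; 18 h, 37 C; GFP imaging ex488/em500-530; %Activity normalised to -TGF-b and +DMSO controls; CRC fit, curve class.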
Giardia killer: Giardia lamblia killing. Giardia lamblia trophozoite viability. activity change, % at 7.66 µM, hits read low. 0.15% of 340,000 active; in the data active = activity change below about -80%; inconclusive = between about -30% and that limit;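 also: parasites exposed to compound for two days anaerobically before the ATP read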
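Each well holds 100 Giardia trophozoites and compound. After two days (48 hrs) at 37 deg C in anaerobic conditions, ATP is quantified by luminescence.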
HT1080-NT tox: kills 2HG-producing HT-1080-NT fibrosarcoma cells; HT-1080-NT fibrosarcoma viability, CellTiter-Glo ATP luminescence, 48 h; Potency, µM (doses to about 46.1 µM), usual class: cytotoxic; 1.6% of 360,000 active;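 also: NT is the 2HG producing partner of a matched IDH1 knockdown line; nearly all actives have a fitted effect of over 55% in size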
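Luminescent CellTiter-Glo readout after 48 hours of compound exposure at 37 degrees C defined viability of HT-1080-NT cells. Activity was normalized to DMSO wells and cell-free media wells; concentration-response curves were fitted and assigned curve classes.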
HT1080 IDH1KD tx: toxicity to HT-1080 IDH1 knockdown cells (counter line). HT-1080 IDH1 knockdown viability, ATP luminescence, 48 h. Potency, µM (highest dose often 46.1 µM), hits mostly cytotoxic. 2% of 360,000 active
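Luminescent ATP read-out (CellTiter-Glo, 10 min at room temperature) after 48 h compound exposure at 37 °C gave viability of IDH1-knockdown HT-1080 cells. Activity was normalised to DMSO and cell-free wells, then fitted as concentration-response curves.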
HepG2 tox: HepG2 cytotoxicity, counter-screen for TGF-b inhibitors; Potency, µM (highest dose often 46.1 µM), hits mostly cytotoxic; 0.76% of 410,000 active; HepG2 CAGA-GFP viability, ATP luminescence, 18 h
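CellTiter-Glo luminescence gave cytotoxicity after 18 hours at 37 degrees C. The cells were HepG2 CAGA-GFP in 1% FBS DMEM, stimulated with 500 pg/mL TGF-beta after compound addition. %Activity was normalised to no-cell wells (complete cell-killing) and DMSO (no toxicity), and curves were fitted and classified.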
IL1B secr inh: inflammasome signaling inhibition, IL-1 beta readout | THP-1 LPS/ATP IL-1B secretion, AlphaLISA, 16 h; hits give low values | activity change, % at 57.5 µM | 4.7% of 360,000 active | AID 743279; in the data active = activity change below about -50%; inconclusive = mostly about -30% to -49%
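THP-1 cells pretreated 1 hr with compounds (up to 57.5 uM final), then stimulated with LPS (250 ng/mL final) plus ATP (1.25 mM final); secreted IL-1B measured by AlphaLISA after 16 hr, decreased signal indicating inhibition.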
Large screens that a line does not name were inactive. Unless noted, calls follow the shape of the dose curve; as a rule, active = well fitted curve in the direction sought with a large enough effect; inconclusive = small, poorly fitted or top-dose-only effect, or another doubt; inactive = no such curve, though single readings can be large; an effect the other way counts as inactive or inconclusive.

O=C(COC(=O)c1cc(S(=O)(=O)N2CCOCC2)c(Cl)cc1Cl)NCc1ccco1	IL1B secr inh -80
CC1Cc2ccccc2N1C(=O)COC(=O)c1cccnc1Cl (stereo unspecified)	none
Cc1nnc(SCc2cc(=O)oc3ccc4ccccc4c23)n1Cc1ccccc1	none
CC(=O)Oc1c(S(=O)(=O)c2ccccc2)c(C)nn1C(C)(C)C	none
O=C(NC1CC1)C1CCN(C2CCN(C(=O)CCOc3ccccc3)CC2)CC1	none
CC(=O)Nc1ccc(S(=O)(=O)N2CCC(C(=O)c3ccc(Cl)cc3)CC2)cc1	IL1B secr inh -51
O=C(Nc1ccn(Cc2ccccc2F)n1)c1ccc(COc2ccccc2Cl)cc1	HT1080 IDH1KD tx inconclusive
Cc1ccc(C(=O)Oc2ccc(/C=C3\C(=N)N4N=C(N5CCOCC5)SC4=NC3=O)cc2)cc1	none
Cc1nc(-c2cccc(NC(=O)c3ccc(-n4cccn4)cc3)c2)cs1	TGFb SMAD3 inh inconclusive, IL1B secr inh -51
O=C(COc1ccc(Cl)cc1Cl)NN=C1c2ccccc2-c2ccccc21	none
CCN1CCN(C2=C(NS(=O)(=O)c3ccc(C)cc3)C(=O)c3ccccc3C2=O)CC1	TGFb SMAD3 inh 12.6µM, HT1080-NT tox inconclusive, HT1080 IDH1KD tx inconclusive, HepG2 tox 11.2µM
CC(C)CCNC(=O)C(c1ccc(O)cc1)N(C(=O)C1COc2ccccc2O1)c1cccc(O)c1 (stereo unspecified)	TGFb SMAD3 inh inconclusive, HT1080 IDH1KD tx inconclusive, IL1B secr inh -76
Cc1ccc(C)c(C(O)c2ncc(-c3cccc(C(F)(F)F)c3)[nH]2)c1 (stereo unspecified)	TGFb SMAD3 inh inconclusive, HT1080 IDH1KD tx inconclusive, IL1B secr inh -54 (no result: Giardia killer)
CCC(CC)NCC(O)COc1ccc(Br)cc1 (stereo unspecified)	IL1B secr inh -52.2
COc1ccc(-c2noc(-c3ccc(N4CCN(C)CC4)c([N+](=O)[O-])c3)n2)cc1OC	TGFb SMAD3 inh inconclusive, HepG2 tox 11µM (no result: Giardia killer, HT1080-NT tox, HT1080 IDH1KD tx, IL1B secr inh)
CC(C)NC(=O)c1ccc2c(c1)N(CC(=O)N1CCCCC1)C(=O)C(C)(C)O2	none
O=S(c1ccc2ccccc2c1)c1cnns1 (stereo unspecified)	HT1080-NT tox inconclusive, HT1080 IDH1KD tx inconclusive, IL1B secr inh -111
O=C(COc1ccccc1C(=O)Nc1ccccc1)Nc1ccccc1Br	none (no result: Giardia killer, HT1080-NT tox, HT1080 IDH1KD tx, IL1B secr inh)
COc1ccc(CN(C)S(=O)(=O)c2nnc(NC(=O)c3cccc(C)c3)s2)cc1OC	none
COc1ccc(OCC(O)CN(CC(O)COc2ccc(OC)cc2)c2cccc(O)c2)cc1 (stereo unspecified)	HT1080-NT tox inconclusive, HT1080 IDH1KD tx inconclusive, HepG2 tox 10µM, IL1B secr inh -50
COc1cc(-c2nn3c(C4CCCCC4)nnc3s2)cc(OC)c1OC	IL1B secr inh -50.8
Cc1ccnc(N2CCC(C(=O)Nc3ccc4c(c3)OCO4)CC2)n1	none
O=C1C(=Cc2ccccn2)CCc2ccccc21	TGFb SMAD3 inh 10µM, HT1080-NT tox inconclusive, HT1080 IDH1KD tx inconclusive, HepG2 tox 13µM, IL1B secr inh -108 (no result: Giardia killer)
COc1cccc(/C=N/NC(=O)c2cc3cc([N+](=O)[O-])ccc3s2)c1O	HT1080-NT tox 4.11µM, HT1080 IDH1KD tx 2.91µM, HepG2 tox 10µM
